# An excerpt weighted towards active compounds, which were near 1.8% of everything screened.
# MEP2-GFP yeast – alters MEP2-GFP fluorescence in TOR pathway yeast screen; S. cerevisiae MEP2-GFP strain, flow cytometry GFP, 3 h; 100% = DMSO control level; 330,000 tested, 0.51% active; GFP response vs DMSO, % at 10 µM;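 active = GFP response versus DMSO above a set limit, roughly screen mean plus 3 SD, cut at about 180% in these data; inconclusive = fewer than 70 cells counted for a yeast strain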;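 note: median GFP fluorescence of the barcode-gated MEP2-GFP cells per well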
# CIT2 TOR yeast – yeast TOR pathway CIT2-GFP modulation | S. cerevisiae CIT2-GFP strain, flow cytometry, 3 h; 100 means same as DMSO wells | GFP response vs DMSO, % at 10 µM | 320,000 tested, 0.065% active | AID 2029;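 active = GFP response relative to DMSO above a set limit, near the screen mean plus 3 SD, cut at about 150% in these data; inconclusive = Fewer than 70 cells measured for a yeast strain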;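 note: ratio of well median GFP fluorescence to mean of DMSO wells on the plate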
# RPL19A-GFP yeast – alters RPL19A-GFP fluorescence in TOR pathway yeast screen. S. cerevisiae RPL19A-GFP strain, flow cytometry, 3 h; active compounds read low. percent response vs DMSO, % at 10 µM. 330,000 tested, 0.3% active. AID 2025;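 active = percent response vs DMSO below 50%; inconclusive = fewer than 70 events counted for the yeast strain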;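 note: median channel GFP fluorescence of the barcoded RPL19A-GFP strain; lower means less RPL19A-GFP as with rapamycin TOR inhibition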
# AGP1-GFP MLPCN – yeast TOR pathway AGP1-GFP modulation; GFP response vs DMSO, % at 10 µM; 320,000 tested, 0.02% active; S. cerevisiae AGP1-GFP multiplex flow cytometry, 3 h; GFP as percent of DMSO wells; AID 2066;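 active = GFP response relative to DMSO above a set limit, near screen average plus 3 SD, cut at about 150% in these data; inconclusive = fewer than 70 cells counted for the yeast strain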;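 note: median GFP channel fluorescence of the gated AGP1 strain per well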
# Myeloid diff MLP – compounds promoting myeloid differentiation | ER-HoxA9 myeloid progenitors, lysozyme-GFP differentiation, flow cytometry | calls only at 10 µM | 360,000 tested, 1% active | AID 624256;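 active = normalized GFP-positive differentiation at or above the plate's own cutoff, the solvent-only control mean plus 3 SD; inconclusive = no clear call, values can overlap the other calls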;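 note: cells exposed to compound for four days before flow analysis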
# LAP4-GFP MLPCN – modulators of TOR pathway LAP4-GFP in S. cerevisiae; S. cerevisiae LAP4-GFP multiplex, flow cytometry GFP, 3 h; median GFP as percent of DMSO wells; GFP response vs DMSO, % at 10 µM; 320,000 tested, 0.34% active;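 active = GFP response vs DMSO above a set limit, about the screen mean plus 3 SD, cut at about 150% in these data; inconclusive = under 70 cell events counted for the yeast strain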
# A number is an active result; n = inactive; u = inconclusive; x = no result shown; + = active, no number; ! = a repeat was not active; [ ] = remark or other dose.
SMILES,MEP2-GFP yeast,CIT2 TOR yeast,RPL19A-GFP yeast,AGP1-GFP MLPCN,Myeloid diff MLP,LAP4-GFP MLPCN
COc1ccc(NC(=O)c2cccnc2N2CCCC2)cc1,n,n,n,n,n,n
CCN1CCN(CCNC(=O)c2ccc3nc(-c4cccc(C)c4)c(-c4cccc(C)c4)nc3c2)CC1,n,u,16[may fluoresce violet],u,n,n
COc1ccc(-c2nc(CCNS(=O)(=O)c3ccc4c(c3)OCCO4)cs2)cc1,n,n,n,n,n,n
COc1ccc(C(=O)OCC(=O)NC2CCCC2)c(OC)c1,n,n,n,n,n,n
Cc1noc(C)c1C(=O)Nc1nnc(-c2ccccc2)s1,231[may fluoresce violet],u,n,n,n,n
COC(=O)c1ccccc1-c1c2ccc(=N)cc-2oc2cc(N)ccc12,+[may fluoresce green],+[may fluoresce green],n,666[may fluoresce green],+,+[may fluoresce green]
CC(=O)N/N=C/c1cc(C(C)C)cc(/C=N/NC(C)=O)c1O,195[may fluoresce violet],u,n,n,n,181[may fluoresce violet]
Cc1ccc2nc(/C(C#N)=C/c3ccccc3C(=O)O)[nH]c2c1,n,n,n,n,n,n
O=C(NCc1ccco1)C1CCN(C(=O)c2ccc(Cl)cc2Cl)CC1,n,n,n,n,+,n
CCN(CC)C(=O)c1ccc2c3c(cccc13)C(=O)N(CCc1ccc(OC)c(OC)c1)C2=O,176.9,n,n,n,n,n
O=C(NCC1CCCO1)C1CCCN(S(=O)(=O)c2ccc(Br)cc2)C1 (configuration not stated),n,n,n,n,n,n
O=C(NC1=NCCS1)c1cccc(Br)c1,185[may fluoresce violet],u,n,n,n,n
CCC(C)(C(=O)NC1CCCC1)N(Cc1ccco1)C(=O)c1ccccn1 (configuration not stated),n,n,n,n,n,n
CC(C)c1ccc(OCC(=O)NNC(=S)NC(=O)C2CC2)cc1,n,n,n,n,n,154[may fluoresce green]
COc1ccc(-c2sc3ccc(OC)cc3c2C#Cc2cncn2C)cc1,n,n,n,n,+,n
COc1ccc(CCNS(=O)(=O)c2cn(C)cn2)cc1OC,n,n,n,n,+,n
O=C(CN1CCc2ccccc21)NCc1ccccc1Cl,n,n,n,n,n,n
C/C(CC(=O)Nc1ccc2c(c1)OCCO2)=N\NC(=O)COc1ccccc1C,n,n,n,n,n,n
O=C(NCc1cccs1)c1ccccc1,n,n,n,n,n,n
CC1=C(C(=O)NCc2ccccc2)C(c2cc(Br)cc(Br)c2OC(C)C)NC(=O)N1 (configuration not stated),n,n,n,n,n,n
O=C(C1CCN(S(=O)(=O)c2ccccc2)CC1)N1CCN(c2ccccc2)CC1,n,n,n,n,n,n
CC1(C(=O)Nc2ccc3c(c2)OCO3)CCN1Cc1ccccc1OC(F)F (configuration not stated),x,x,x,x,n,x
COc1ccc(OC)c(N2C(=O)CCCC2=O)c1,n,n,n,n,n,n
O=C(O)[C@@H]1[C@H]2C[C@H]3c4[nH]c5ccccc5c4CCN3C[C@@H]2CC[C@@H]1O,n,n,n,n,n,n
O=C(c1cccc([N+](=O)[O-])c1)c1ccc2c(c1)C(=O)NC2=O,n,n,n,n,n,n
SMILES,MEP2-GFP yeast,CIT2 TOR yeast,RPL19A-GFP yeast,AGP1-GFP MLPCN,Myeloid diff MLP,LAP4-GFP MLPCN
Nc1c2ccccc2nc2ccccc12,206![may fluoresce violet],u,37[may fluoresce violet],u,u,n
CCCN1C(=O)/C(=C/C=C2\N(CC)c3ccccc3C2(C)C)SC1=S,n,n,n,n,+,n
CC(=O)Nc1cccc(N=NN2CCOCC2)c1,n,n,n,n,n,n
CC(C)(C)n1ncc2c(=O)n(CC(=O)NCc3ccco3)cnc21,n,n,n,n,n,n
O=C(COc1ccc2ccc(=O)oc2c1)Nc1ccc(CN2CCOCC2)cc1,n,u,15[may fluoresce violet],u,n,n
Cc1cc(C)c2nc(N)sc2c1,n,n,n,n,n,n
COc1ccccc1N1CCN(C(=O)c2ccc(Cl)c(S(=O)(=O)NCc3ccco3)c2)CC1,n,n,n,n,+,n
CC(OC(=O)c1nn(C)c(=O)c2ccccc12)C(=O)Nc1ccc(S(N)(=O)=O)cc1 (configuration not stated),n,n,n,n,+,n
COc1ccc(N2CCN(Cc3nc4c(c(=O)[nH]c(=O)n4C)n3CCCc3ccccc3)CC2)cc1,n,n,n,n,n,n
N#Cc1ccc(N[C@@H]2CCN3C(=O)c4ccccc4[C@@H]3C[C@H]2O)cc1,x,x,x,x,+,x
N#CCCN1CCN(S(=O)(=O)c2ccc(S(=O)(=O)N3CCCCCC3)cc2)CC1,n,n,n,n,n,n
COC(=O)c1cc2c(cc1NC(=O)CSCCc1ccccn1)OCO2,n,n,n,n,+,n
CC(C)c1ccc(N(C(=O)c2csnn2)C(C(=O)NC2CCCC2)c2ccncc2)cc1 (configuration not stated),n,n,n,n,n,n
CC(C)(C)CN1CCNC[C@H]1Cc1ccc(O)cc1,n,n,n,n,n,n
CCN(CC)C(=O)CSc1nc(-c2ccccc2)ccc1C#N,n,n,n,n,n,n
CC1(C)Cc2c(C#N)c(N)n(-c3ccccc3)c(=S)c2CO1,n,n,n,n,n,n
CC(C)C1C(=O)N(Cc2cn(Cc3ccco3)nn2)CCS(=O)(=O)N1Cc1ccc(-c2ccc(Cl)cc2)cc1 (configuration not stated),x,x,x,x,n,x
CCOC(=O)N1CCN(S(=O)(=O)c2c(C(=O)N3CCCCC3)c(C)n(C)c2C)CC1,n,n,n,n,+,n
C=CCn1c(C)cc(-c2csc(N)n2)c1C,n,n,n,n,n,n
CCn1c(Cc2cccs2)nnc1SCC(=O)NC1CC1,n,n,n,n,+,n
COc1ccc(OC)c(-c2cc(C(=O)Nc3c(C)nn(Cc4ccccc4C)c3C)no2)c1,n,n,n,x,+,n
Cc1cc(NC(=O)C2CCN(S(=O)(=O)c3cccs3)CC2)no1,n,n,n,n,n,n
CCn1nc(C)cc1C(=O)N1CCCC(C(=O)c2ccccc2SC)C1 (configuration not stated),n,n,n,n,+,n
Cc1ccc(-c2cn(-c3ccc(SC(F)F)cc3)c3[n+]2CCC3)cc1,n,n,n,n,+,n
Cc1cc(C)c(-c2csc(NC(=O)/C=C/c3cccs3)n2)c(C)c1,n,n,n,n,+,n
